Source: PubChem BioAssay
PGC1a acetyl inh: inhibitors of PGC1a acetylation signal, primary screen, cell-based, U2OS, AlphaScreen, inhibitor mode. inhibition, % at 15.6 µM. 350,000 compounds, 0.17% hits. AlphaScreen anti-acetyl-lysine; with virally co-expressed GCN5 acetyltransferase;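 active = every replicate shows inhibition of at least 40%; inconclusive = mean inhibition at least 40% but some replicate below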
DENV2 CPE: inhibitors of DENV2 cytopathic effect, primary screen, cell-based, plate reader, single concentration | DENV2-infected cells, cytopathic effect rescue | CPE inhibition, % at 9.99 µM | 350,000 compounds, 1.7% hits | AID 651640, 2012; in the data active = CPE inhibition above about 20%, passing the limit was not always enough; inconclusive = no clear call, values can overlap the other calls; tested in BHK-21 cells
Ecoli rRNA inh: reduced GFP signal of wild-type E. coli, primary screen, bacterial rRNA inhibitor project, GFP/RFP fluorescence, OD600, single point; E. coli WT GFP vs humanized-ribosome RFP mutants, 24 h; hits give low values; DMSO median 0, no signal -100; GFP signal change (wild-type ribosome), % (concentration not given with the values); 350,000 compounds, 1.6% hits;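 active = significant combined selectivity score with lowered wild-type GFP, culture density cut under 30%, mutant RFP and density less affected; inactive = any of these conditions unmet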
CaV13 ICDI inh: Disruptors of the CACNA1D IQ motif to Ca2+-dependent inactivation inhibitor domain association, primary screening, Förster resonance energy transfer in intact living …; HEK cells, CFP/YFP FRET ICDI-IQ, plate reader, 10 min; percent FRET-ratio fall versus neutral wells; inhibition, % at 12.3 µM; 340,000 compounds, 0.098% hits; AID 743397;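 active = mean replicate inhibition of at least 30% and at least 1% of replicates passing that level; inconclusive = only one of the two criteria is met; inactive = neither criterion is met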
INS-1E GSIS act: GLuc luminescence reporter in INS-1E cells, primary screen for activators of glucose-dependent secretion of insulin. INS-1E GLuc reporter insulin secretion, 2-3 h. activation, % at 16.6 µM. 370,000 compounds, 0.61% hits. AID 743287, 2014;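 active = lowest replicate activation of at least 40%, so every replicate reaches that level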
ERAP1 inh: human ERAP1 aminopeptidase inhibitors, primary screen, biochemical, single point, plate reader; 340,000 compounds, 0.15% hits; AID 652197, 2013; recombinant ERAP1, Leu-AMC fluorescence, 60 min; inhibition, % at 10.7 µM;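 active = mean replicate inhibition of at least 30%, or all replicates individually reaching that 30% level; inactive = mean below 30% and not every replicate reaching it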
Target sequence (Q9NZ08 whole entry, looked up): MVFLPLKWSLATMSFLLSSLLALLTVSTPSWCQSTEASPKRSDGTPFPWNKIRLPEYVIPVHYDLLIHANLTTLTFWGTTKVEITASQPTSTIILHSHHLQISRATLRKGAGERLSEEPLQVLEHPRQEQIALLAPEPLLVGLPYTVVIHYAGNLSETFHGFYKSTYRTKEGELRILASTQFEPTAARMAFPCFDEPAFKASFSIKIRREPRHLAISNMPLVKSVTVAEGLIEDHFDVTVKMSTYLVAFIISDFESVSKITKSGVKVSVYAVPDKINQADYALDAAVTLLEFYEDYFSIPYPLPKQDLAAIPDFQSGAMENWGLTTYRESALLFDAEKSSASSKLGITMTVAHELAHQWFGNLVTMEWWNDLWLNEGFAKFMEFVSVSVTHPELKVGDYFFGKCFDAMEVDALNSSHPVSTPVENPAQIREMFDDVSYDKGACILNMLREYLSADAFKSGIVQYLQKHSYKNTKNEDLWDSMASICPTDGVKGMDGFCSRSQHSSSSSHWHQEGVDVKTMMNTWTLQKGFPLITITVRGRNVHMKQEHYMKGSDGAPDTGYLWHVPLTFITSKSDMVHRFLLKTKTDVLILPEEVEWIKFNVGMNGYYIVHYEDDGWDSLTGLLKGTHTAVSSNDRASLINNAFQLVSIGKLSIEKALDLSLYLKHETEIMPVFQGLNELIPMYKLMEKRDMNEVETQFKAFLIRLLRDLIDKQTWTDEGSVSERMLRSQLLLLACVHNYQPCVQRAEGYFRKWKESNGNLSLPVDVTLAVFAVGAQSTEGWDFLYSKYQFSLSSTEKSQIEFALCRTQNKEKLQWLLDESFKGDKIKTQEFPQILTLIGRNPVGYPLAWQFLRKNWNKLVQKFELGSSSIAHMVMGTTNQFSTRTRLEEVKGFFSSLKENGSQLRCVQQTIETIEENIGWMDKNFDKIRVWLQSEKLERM
Numbers stand for hits; i = inactive; ? = inconclusive; nt = no result shown; ! = not confirmed by another sample. Sampled rows, rich in hits. Any-hit rate of the full collection: about 3.2%.

SMILES	PGC1a acetyl inh	DENV2 CPE	Ecoli rRNA inh	CaV13 ICDI inh	INS-1E GSIS act	ERAP1 inh
COc1cc(/C=N/Nc2cccc3cccnc23)cc(OC)c1O	nt	nt	-26	i	i	i
O=C(CC1CC1)Nc1ccc2c(c1)[C@H]1C[C@@H](CC(=O)NC3CCCCC3)O[C@H](CO)[C@H]1O2	i	i	i	nt	i	i
Cn1cnc([N+](=O)[O-])c1Oc1cccc(O)c1	nt	nt	nt	i	i	nt
COc1ccc2c3c([nH]c2c1)[C@@H](CO)NCC31CCN(C(=O)C2CCCC2)CC1	nt	78	i	nt	i	i
CN1C(=O)c2cc(NC(=O)Cc3cccs3)ccc2OC[C@H]2O[C@@H](CC(=O)N[C@@H]3CCN(Cc4ccccc4)C3)CC[C@@H]21	nt	i	i	nt	i	i
CC=Cc1ccc2n(c1=O)C[C@@H]1[C@@H](CO)[C@H](C(=O)NC3Cc4ccccc4C3)[C@H]2N1C(C)=O (mixture of isomers)	nt	31	i	nt	i	i
O=C(c1ccc2c(c1)OCO2)N1CCCCN2[C@H](C1)[C@@H](c1ccc(-c3ccccc3)cc1)[C@@H]2CO	i	i	i	nt	i	i
CCOc1ccc(N2C(=O)Cc3ccccc3C2=O)cc1	43	i	i	i	i	i
C[C@H]1CCCCO[C@@H](CN(C)Cc2ccc(C(=O)O)cc2)[C@@H](C)CN([C@@H](C)CO)C(=O)c2cc(NC(=O)c3ccccc3)ccc2O1	i	i	i	nt	i	i
O=C(Nc1ccc(F)cc1)N1CCc2ccccc2C1	i	i	i	i	i	i
O=C(Nc1ccc(F)cc1)C1COc2ccccc2O1 (stereo not given)	i	i	i	i	183.8	i
COc1ccc(CN(C)C[C@@H]2Oc3ccc(NC(=O)C4CCCCC4)cc3C(=O)N([C@H](C)CO)C[C@@H]2C)cc1	i	i	i	nt	i	i
C[C@@H]1CN([C@@H](C)CO)C(=O)Cc2cc(NS(=O)(=O)c3ccc(F)cc3)ccc2O[C@H]1CN(C)C(=O)Nc1ccc2c(c1)OCO2	i	nt	i	nt	i	nt
CS(=O)(=O)Nc1ccc2c(c1)[C@H]1C[C@@H](CC(=O)NCc3ccncc3)O[C@@H](CO)[C@H]1O2	i	i	i	nt	i	i
S=c1[nH]nc(-c2ccncc2)n1/N=C/C=C/c1ccccc1	i	i	-23.1	i	i	i
O=S(=O)(c1ccccc1)N1CCCCN2[C@H](CO)[C@H](c3ccc(-c4cncnc4)cc3)[C@@H]2C1	i	33	i	nt	i	i
O=C(C[C@@H]1CC[C@@H]2[C@H](COC[C@@H](O)CN2C(=O)c2cnccn2)O1)NCc1ccc(F)cc1	i	i	i	nt	i	i
C[C@H](NC(=O)C[C@@H]1C=C[C@@H](NC(=O)Nc2ccc3c(c2)OCO3)[C@@H](CO)O1)c1ccccc1	nt	i	i	nt	i	i
CCOC(=O)C1CCN(c2ncnc3c2nnn3Cc2ccccc2Cl)CC1	i	i	-20.5	i	i	i
O=C(O)C(Cc1ccc(O)c([N+](=O)[O-])c1)N1C(=O)c2ccccc2C1=O (stereo not given)	i	i	i	i	i	i
COc1cccc(-c2ccc([C@H]3[C@@H](CO)N4CCCCN(Cc5cncnc5)C[C@@H]34)cc2)c1	i	nt	i	nt	i	nt
Cc1nn(-c2ccccc2)c(N2CCCC2)c1/C=N/NC(=S)Nc1ccccc1C(F)(F)F	nt	?	i	i	nt	i
Nc1cc(Cl)ccc1Oc1ccc2ccccc2c1	i	i	-24	i	i	i
Cc1ccccc1S(=O)(=O)NCC[C@@H]1CC[C@@H](NS(=O)(=O)c2ccccc2C)[C@H](CO)O1	i	i	i	nt	i	i
COc1cccc(/C=C2\Oc3cc(OCC(=O)N4CCCC4)ccc3C2=O)c1OC	nt	i	-24	i	i	i
SMILES	PGC1a acetyl inh	DENV2 CPE	Ecoli rRNA inh	CaV13 ICDI inh	INS-1E GSIS act	ERAP1 inh
COc1ccc(OC)c(-c2nnc3n2N=C(c2ccc(OC)c(OC4CCOC4)c2)CS3)c1 (stereo not given)	i	i	-28	i	nt	i
COc1ccc(OCCCC(=O)Nc2cccc([N+](=O)[O-])c2)cc1	nt	nt	nt	i	i	nt
COc1ccccc1NS(=O)(=O)c1cccc(C(=O)N/N=C/c2c(C)nn(-c3ccccc3)c2N2CCCC2)c1	nt	i	i	i	73.3	i
O=C(N/N=C/c1cccc(O)c1)NC1CCCCC1	i	i	-25	i	i	i
Cc1nc([N+](=O)[O-])c(Br)n1CC(=O)c1ccc(F)cc1	i	i	-32.8	i	i	i
O=C(CCCN1C(=O)/C(=C\c2ccccc2)SC1=S)Nc1ccc(O)cc1C(=O)O	i	i	-20.7	i	i	36.0
COc1ccc(NC(=O)N(C)C[C@@H]2OCCCC[C@@H](C)Oc3ccc(NC(=O)CCCN(C)C)cc3C(=O)N([C@@H](C)CO)C[C@H]2C)cc1	i	67	i	nt	i	i
CCCNC(=O)N1[C@H](CNC(=O)c2cccc(F)c2)[C@@H](c2ccccc2)[C@@H]1CO	i	43.2	i	nt	i	nt
CCNC(=O)Nc1ccc2c(c1)C(=O)N(C)[C@H]1CC[C@@H](CC(=O)NCc3ccccc3F)O[C@H]1CO2	i	i	i	nt	i	i
CN(C)C(=O)c1ccc(-c2ccccc2[C@@H]2[C@@H](C#N)N(C(=O)C3CCCCC3)[C@@H]2CO)cc1	i	i	i	nt	i	i
O=C(N/N=C/c1ccncc1)c1cccc([N+](=O)[O-])c1	nt	i	i	i	i	i
O=C(NC1CCC1)[C@H]1[C@H](CO)[C@H]2Cn3c(ccc(-c4ccccc4F)c3=O)[C@@H]1N2C(=O)CC1CC1	nt	i	i	nt	i	i
C[C@@H]1CC=CC[C@@H](c2ccccc2)NC(=O)[C@@H](C)N(C)C(=O)c2ccccc2O1 (mixture of isomers)	nt	nt	i	nt	i	nt
CCC(=O)N(C)C[C@@H]1Oc2cc(-c3ccccc3C)ccc2S(=O)(=O)N([C@@H](C)CO)C[C@H]1C	i	i	i	nt	i	i
CNC[C@@H]1OCc2ccccc2-c2ccccc2C(=O)N([C@@H](C)CO)C[C@@H]1C	i	33!	i	i	i	i
CCc1ccc(NC(=O)CN(C)S(=O)(=O)c2ccc3[nH]c(=O)oc3c2)cc1	i	nt	nt	nt	nt	nt
CCOc1cc(CNS(=O)(=O)c2cn(C)cn2)cc(OCC)c1OCC	i	i	i	i	i	i
C/C=C/c1cnc2c(c1)C(=O)N([C@H](C)CO)C[C@@H](C)[C@H](CN(C)C(=O)Nc1c(C)noc1C)O2	i	i	i	nt	i	i
O=C(CSc1nc2ccccc2c(=O)n1-c1ccccc1Cl)Nc1cccc(S(=O)(=O)N2CCOCC2)c1	i	63	i	i	i	i
CCOC(=O)c1cnc2ccc(OC)cc2c1NCc1ccccc1	i	i	i	i	i	i
COc1ccc2c3c([nH]c2c1)[C@H](CO)N(C(=O)Nc1ccc(F)cc1)CC31CCN(C(=O)Nc2ccccc2)CC1	i	21	i	nt	i	nt
C[C@@H]1CCCCO[C@H](CN(C)S(=O)(=O)c2ccc(F)cc2)[C@@H](C)CN([C@H](C)CO)C(=O)c2cc(NS(=O)(=O)c3cn(C)cn3)ccc2O1	i	23	i	nt	i	i
